KB-3-1 cytotox: kills parental KB-3-1 adenocarcinoma cells. KB-3-1 viability, CellTiter-Glo ATP luminescence, 72 h. AID 1347075. hit rate 1.4% among 400,000. Potency, µM (doses to about 46.1 µM), actives largely listed as cytotoxic; note: % is set by controls: 0 for no effect and ±100 for the full control effect; nearly all actives have a fitted effect of over 60% in size
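Cytotoxicity measured as CellTiter-Glo luminescence after 72 h at 37 C. Compound titrations were pinned onto drug-naive KB-3-1 parental adenocarcinoma cells grown in DMEM with 10% FBS, and normalized data fitted to concentration-response curves.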
PTAP TSG101 blk: blocks PTAP/TSG101 interaction to inhibit HIV-1 budding; Q99816; Fluorescence polarization, FITC-PTAP peptide / Tsg101 binding; Potency, µM (top dose mostly 115 µM), for inactives: at the highest dose activity change, negative = inhibition, actives largely listed as inhibitors; 340,000 tested, under 10 active; AID 493005; active = well fitted inhibition curve with a large enough effect in the main read-out, with a control signal flat, not every such curve was filed as active; inconclusive = small, poorly fitted or top-dose-only effect, or effect the other way, or a change in a side signal; inactive = no such curve, though single readings can be large or run the other way; note: % of control where 0% means no effect
Target sequence (Q99816 whole entry, looked up): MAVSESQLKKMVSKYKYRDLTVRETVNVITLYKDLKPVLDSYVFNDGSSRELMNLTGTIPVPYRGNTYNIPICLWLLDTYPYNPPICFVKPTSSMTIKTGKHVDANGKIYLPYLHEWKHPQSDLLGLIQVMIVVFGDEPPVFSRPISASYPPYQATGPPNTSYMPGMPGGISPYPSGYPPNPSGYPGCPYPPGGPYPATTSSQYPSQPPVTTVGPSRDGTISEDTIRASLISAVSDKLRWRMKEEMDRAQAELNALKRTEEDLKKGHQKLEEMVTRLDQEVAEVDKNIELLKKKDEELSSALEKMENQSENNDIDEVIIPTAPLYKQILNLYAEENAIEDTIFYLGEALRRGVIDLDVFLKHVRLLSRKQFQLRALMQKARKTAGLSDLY
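Tsg101 binding domain (10 uM final) was mixed with compound and a FITC-labeled PTAP peptide (50 nM final) in HEPES pH 7.5 buffer with NaCl, Tween 20, EDTA and TCEP; fluorescence polarization was read after 20 min at r.t.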
KB-V1 MDR tox: kills drug-selected multidrug resistant KB-V1 cells; KB-V1 MDR cells viability, CellTiter-Glo, 72 h; Potency, µM (top dose mostly 46.1 µM), usual class: cytotoxic; hit rate 3.4% among 400,000; AID 1347076; note: % is set by controls: 0 for no effect and ±100 for the full control effect; nearly all actives have a fitted effect of over 60% in size
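Compound-treated KB-V1 multidrug-resistant cells, 72 h, 37 degrees C; viability by CellTiter-Glo. Fitted qHTS curves give the values.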
MCF10A rerep: DNA re-replication induction in MCF 10a cells; Potency, µM (series often up to 46.1 µM), for inactives: top-dose activity, positive = re-replication, actives largely listed as activators; AID 624296; MCF 10A DNA re-replication, Hoechst nuclear intensity, 48 h; hit rate 2.9% among 350,000; note: % of control where 0% means no effect; nearly all actives have a fitted effect of over 50% in size
SW480 rerep: inducers of DNA re-replication in SW480 colon cancer cells | SW480 DNA re-replication, Hoechst DNA content imaging, 48 h | Potency, µM (top dose mostly 46.1 µM), inactives show top-dose re-replication activation, actives largely listed as activators | hit rate 1.8% among 340,000 | AID 624297; note: % of control where 0% means no effect; nearly all actives have a fitted effect of over 55% in size
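Readout is total intensity of Hoechst-stained nuclei, excited at 405 nm and collected at 500-530 nm. Compound treatment lasted 48 hr at 37 C in 5% CO2 before staining.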
PINK1 expr mod: PINK1 expression modulation. PINK1 immunofluorescence, high-content cytometry, 24 h. Potency, µM (titrated, usually from 76.6 µM), for inactives: top-dose activation (PINK1 increase), most hits filed as activators. hit rate 0.2% among 410,000. AID 624263; active = well fitted activation curve with a large enough effect; inconclusive = small, poorly fitted or top-dose-only effect; cell line not stated here; note: % of control where 0% means no effect; nearly all actives have a fitted effect of over 65% in size
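PINK1 protein level read as immunofluorescence by microplate cytometer in a fixed, stained stable cell line after 24 h exposure to five compound concentrations, with CCCP as control.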
* hit, by the source's call; i = inactive; ? = inconclusive; · = no result shown; [ ] = remark or other dose. The list is not random: actives were taken first. Their share in the collection is about 6.8%. Unless noted, calls come from the whole dose curve; as a rule, active = well fitted curve in the direction sought with a large enough effect; inconclusive = small, poorly fitted or top-dose-only effect, or another doubt; inactive = no such curve, though single readings can be large; an effect the other way counts as inactive or inconclusive. Potency is the fitted concentration of half-maximal effect.

SMILES | KB-3-1 cytotox | PTAP TSG101 blk | KB-V1 MDR tox | MCF10A rerep | SW480 rerep | PINK1 expr mod
Cc1ccc2c(c1)c1c3n2CCN(C(=O)Cn2c(-c4ccccc4)noc2=O)C3CCC1 (stereo unspecified) | i | -2% | 4.1µM* | -2% | 0% | 8%[38.3 µM]
CCCCCCCCCC(=O)N/N=C(\C)c1cccnc1 | i | 44% | i | ? | 0% | 0%
CC1CCN(c2nnc(-c3ccccc3)c3ccccc23)CC1 | i | 2% | i | 11µM* | 1% | 22%
Cc1cccc(NC(=O)CSc2cc(C)c(C#N)c3nc4ccccc4n23)c1 | i | -2% | i | 5% | 2.9µM* | 7%
Cc1c(C(=O)NCc2ccccn2)sc2nc(-c3ccccc3)cn12 | 9.2µM* | 0% | i | 15% | -5% | 1%
O=Cc1cn[nH]c1-c1ccccc1 | i | -1% | i | 0% | -3% | 0%
Cc1cc(C(=O)C(C)Sc2cccc[n+]2[O-])c(C)n1-c1ccc(Cl)cc1 (stereo unspecified) | ? | -3% | 21µM* | 16% | -1% | 2%
O=C(N/N=C/c1c(O)ccc2ccccc12)c1cccnc1 | ? | 1% | ? | ? | 0.82µM* | 2%
O=C(NN=C1CCCC1)c1cc(Cl)cc(Cl)c1O | i | -3% | i | 4% | -6% | 2%
Cc1ccc(C)c(Cn2c(SCC(=O)N(C)Cc3ccccc3)nc3ccccc32)c1 | i | · | i | · | · | 0%
CC(C)c1nc2oc3c(NCc4ccccn4)ncnc3c2c2c1COC(C)(C)C2 | i | 0% | i | -16% | -1% | -1%
COc1cccc(CNc2ncnc3c2nnn3C)c1 | · | · | · | · | · | -1%
CCc1ccccc1NC(=O)C(=O)c1cc(C)n(-c2ccccc2F)c1C | i | · | i | · | · | 0%
COc1ccc(-c2c(C)nn3c4c(cnc23)C(=O)CC(c2ccc(C)cc2)C4)cc1 (stereo unspecified) | i | · | i | · | · | 2%
COc1ccc(CC(=O)Nc2ccc(-c3nc4ccccc4s3)c(C)c2)cc1OC | i | · | ? | · | · | 1%
Nc1cc(=O)[nH]c(SCCSc2cc(Cl)ccc2Cl)n1 | 0.73µM* | -3% | 0.41µM* | 2% | -5% | 2%
Cc1nc(NC(=O)c2ccccc2)sc1Cc1ccc2c(c1)OCO2 | ? | 0% | ? | ? | 26µM* | 2%
CN1CCN(C(=O)Cn2c(-c3cccs3)cc3ccccc32)CC1 | i | · | i | · | · | -1%
CCOCCC(=O)Nc1ccc2c(c1)c(=O)n(C)n2C/C=C/c1ccccc1 | 6.5µM* | · | ? | · | · | 8%
c1ccc(Cn2c(Cn3c(-c4cnccn4)nc4ccccc43)nc3ccccc32)cc1 | i | · | 9.2µM* | · | · | 0%
COC(=O)NCC(c1cccnc1)N1CCN(c2ccccc2)CC1 (stereo unspecified) | i | -2% | i | 14% | 2% | 0%
COc1ccc(CCNc2ncnc3c2nnn3C)cc1 | · | · | · | · | · | 10%
Cc1cc(C)nc(NC(=NCc2ccc3c(c2)OCO3)NC(=O)Nc2ccccc2)n1 | i | 2% | i | ? | -1% | 14µM*
Cc1cc(C(=O)Nc2c(C)nn(Cc3ccc(F)cc3)c2C)on1 | i | -5% | i | 7% | -11% | 5%
Cc1ccc(NC(=O)CNCc2ccccc2Cl)cc1S(=O)(=O)N(C)C | i | 1% | i | 5% | 0% | 3%
SMILES | KB-3-1 cytotox | PTAP TSG101 blk | KB-V1 MDR tox | MCF10A rerep | SW480 rerep | PINK1 expr mod
COc1cc2c(cc1OC)C(c1ccc3c(c1)OCO3)C1=C(CC(C)(C)CC1=O)N2 (stereo unspecified) | i | -4% | 0.73µM* | ? | -4% | 6%
Cn1c(=O)c(/C=C/c2ccc(F)cc2)nc2ccccc21 | ? | -12% | ? | ? | 12µM* | 2%
O=C(NCc1ccccc1)c1cccc(COc2ccc3c(c2)CCC3)c1 | i | 1% | 16µM* | 3% | 11% | -2%
COCC(C)NC(=O)CCS(=O)(=O)c1nc(-c2ccc(OC)cc2)cc(C(F)(F)F)n1 (stereo unspecified) | i | -3% | i | 3.7µM* | 9% | -3%
CCc1ccc(S(=O)(=O)/N=C2/C=C(Sc3ncn[nH]3)C(=O)c3ccccc32)cc1 | i | -4% | i | 3.3µM* | 4.6µM* | 4%
Cc1ccc(NC(=O)c2cccc(S(=O)(=O)N3CCN(c4ccc(F)cc4)CC3)c2)nc1 | 16µM* | 1% | ? | 11% | ? | 8%
Cc1ccc(NC(=O)CCCc2nnc3n(C)c(=O)c4sccc4n23)cc1F | i | · | i | · | · | 5%
CC(=O)c1cccc(-c2ccnc3c2CC(C(=O)Nc2ccccc2)O3)c1 (stereo unspecified) | i | · | 21µM* | · | · | 0%
Cc1cccc(C(=O)N2CCc3cc(-c4csc(NC(=O)CN5CCCC5)n4)ccc32)c1 | i | -1% | ? | 16µM* | ? | 1%
C#CCOc1ccc(C2C3=C(COC3=O)Nc3cc4c(cc32)OCO4)cc1OC (stereo unspecified) | ? | 2% | 4.6µM* | ? | 0.52µM* | 1%
Cc1ccc(CNC(=O)CCc2nnc3n(C)c(=O)c4sccc4n23)cc1 | i | · | i | · | · | 1%
CCN(CC)c1ccc(/C=C/C(=O)C2C(=O)C=C(C)OC2=O)cc1 (stereo unspecified) | i | ? | ? | 18µM* | ? | ?
Cc1cc(C)cc(NC(=O)c2cc(C)n(Cc3cccs3)c2C)c1 | i | -3% | i | 18µM* | ? | -1%
CCN(CCCNC(=O)c1cc2cc3ccc(OC)cc3nc2s1)c1ccccc1 | · | · | · | · | · | 2%
CN(C)S(=O)(=O)c1ccc(C(=O)Nc2ccc(S(=O)(=O)NC3=NCCCCC3)cc2)cc1 | i | -2% | i | ? | 3% | 0%
Cc1ccc(S(=O)(=O)N(CC(=O)Nc2ccccc2C(=O)O)c2cccc(Cl)c2C)cc1 | ? | -6% | i | 16µM* | · | 2%
O=C(/C(N=Nc1cccc(C(F)(F)F)c1)=C(/O)c1cccs1)C(F)(F)F | ? | -1% | ? | 21µM* | -9% | ?
O=C(CSc1ncccn1)N1CCN(C(c2ccccc2)c2ccccc2)CC1 | i | 0% | 18µM* | 6% | -16% | -2%

Screening results: PubChem, National Center for Advancing Translational Sciences (NCATS)
